The sample as a whole holds a higher share of hits than the screen did.
B2AR arrestin ag – agonists recruiting beta-arrestin to human beta2-adrenergic receptor. HTLA Tango cells, beta-arrestin recruitment, luciferase luminescence, 18 h. AID 1347077. 44,000 tested, under 10 active. Potency, µM (titrated, usually from 46.1 µM), hits mostly activators;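 note: potency is the fitted concentration of half-maximal effect; 0% = DMSO and full agonism = EC100 isoproterenol or metaproterenol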
Target sequence (P07550 whole entry, looked up): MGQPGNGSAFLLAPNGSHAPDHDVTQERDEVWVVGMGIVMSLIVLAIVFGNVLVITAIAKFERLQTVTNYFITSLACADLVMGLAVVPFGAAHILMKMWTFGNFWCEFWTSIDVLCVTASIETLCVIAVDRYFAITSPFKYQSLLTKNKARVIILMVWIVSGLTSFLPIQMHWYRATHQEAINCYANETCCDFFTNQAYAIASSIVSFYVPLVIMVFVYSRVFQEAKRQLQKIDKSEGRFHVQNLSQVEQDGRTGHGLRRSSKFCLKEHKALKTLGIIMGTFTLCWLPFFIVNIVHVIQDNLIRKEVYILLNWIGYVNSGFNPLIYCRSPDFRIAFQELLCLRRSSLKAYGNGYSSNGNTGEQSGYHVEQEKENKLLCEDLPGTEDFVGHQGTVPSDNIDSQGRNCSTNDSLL
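Tango cells (recombinant beta2-AR, beta-arrestin, tTA-driven luciferase), 1500/well in DMEM 1% FBS, treated 18 h at 37 °C with compounds up to 46 µM; luciferin mix added, luminescence read after 15 min; %activity curves fitted and curve-classed.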
GALK inh – GALK (human) enzyme inhibition; P51570; recombinant GALK, Kinase-Glo ATP luminescence, 1 h; Potency, µM (series often up to 57.5 µM), for inactives: top-dose activity, negative = inhibition, most hits filed as inhibitors; 44,000 tested, under 10 active; AID 1347072;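 note: plate controls were full GALK reaction for no effect and reaction lacking GALK for full effect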
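5 nM GALK with 35 µM ATP and 100 µM galactose in HEPES pH 8.0, MgCl2, NaCl, DTT, BSA; 1 h RT reaction, remaining ATP detected by Kinase-Glo Plus luminescence after 10 min; qHTS concentration series.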
GALC G270D up – enhancers of human galactocerebrosidase G270D mutant activity in cells. P54803. 145M-Twi-hGALC-G270D cells (Twitcher mouse brain line with human GALC G270D), HMU-beta-Gal fluorescence, 48 h. Potency, µM (top dose mostly 57.5 µM), hits mostly activators. hit rate 0.1% among 45,000; note: potency is the fitted concentration of half-maximal effect; 0% is about no effect; nearly all actives have a fitted effect of over 65% in size
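Fluorescence readout: HMU-β-gal cleavage by mutant GALC (0.1 mM final, citrate/phosphate pH 5.2 with 1 mg/mL taurocholate), stopped with carbonate/bicarbonate plus Triton X-100. Cells: murine Twitcher 145M-Twi expressing human G270D GALC; qHTS for activators.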
PTAP-TSG101 blk – TSG101-PTAP interaction inhibition, HIV-1 budding; Fluorescence polarization, FITC-PTAP peptide/Tsg101, 20 min; 44,000 tested, under 10 active; Potency, µM (highest dose often 115 µM), hits mostly inhibitors; Q99816; AID 1347069; note: potency is the fitted concentration of half-maximal effect; 0% is about no effect
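Read-out is FITC fluorescence polarization. Compounds were added to Tsg101 binding domain (10 uM final), then FITC-PTAP peptide (50 nM final), 20 min at r.t. Total S+P intensity flags fluorescent compounds.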
NTMT1 inhibitor – inhibitors of human N-terminal methyltransferase NTMT1; Potency, µM (titrated, usually from 114 µM), inactives show at the top dose activity change, negative = inhibition, hits mostly inhibitors; hit rate 2.5% among 59,000; Q9BV86; NTMT1 MTase-Glo SAH luminescence, purified enzyme;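 note: potency is the fitted concentration of half-maximal effect; plate controls were DMSO vehicle for no effect and no enzyme for full effect; nearly all actives have a fitted effect of over 65% in size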
FH mod – Identification of activators of human fumarate hydratase by quantitative high-throughput screening. hit rate 0.22% among 54,000. FH coupled MDH/diaphorase resazurin fluorescence, 15 min. Potency, µM (doses to about 79.9 µM), for inactives: top-dose activity change, negative = inhibition, actives largely listed as inhibitors. AID 1347055, 2019. Fumarate hydratase, mitochondrial (Homo sapiens), P07954; note: potency is the fitted concentration of half-maximal effect; % is set by controls: 0 for no effect and ±100 for the full control effect; the screen sought activators but most active calls are inhibition curves; nearly all actives have a fitted effect of over 45% in size
Sfp PPTase inh – Sfp PPTase inhibition, chemistry optimization. shares compounds with NTMT1 inhibitor. hit rate 78% among 230. purified Sfp PPTase enzyme activity, qHTS. Potency, µM (doses to about 114 µM), for the others: top-dose activity change, negative = inhibition, actives largely listed as inhibitors. AID 540350
HM489 growth – reduces growth of B. subtilis HM489 strain. hit rate 50% among 220. Potency, µM (series often up to 114 µM), without a hit: at the top dose activity change, negative = inhibition, most hits filed as inhibitors. shares compounds with NTMT1 inhibitor. B. subtilis HM489 (acpS-) growth, BacTiter-Glo, 5 h
Sfp PPTase gel – Sfp PPTase inhibition, gel-based detection; shares compounds with NTMT1 inhibitor; purified Sfp PPTase, gel-based product detection; AID 540355; hit rate 54% among 220; Potency, µM (series often up to 250 µM), without a hit: at the highest dose activity change, negative = inhibition, hits mostly inhibitors
Sfp inh gel – Sfp phosphopantetheinyl transferase inhibition, gel detection; AID 602362; purified Sfp PPTase, gel-based product detection; Potency, µM (doses to about 250 µM), without a hit: at the top dose activity change, negative = inhibition, most hits filed as inhibitors; shares compounds with NTMT1 inhibitor; hit rate 90% among 45
Sfp inh SAR2 – Sfp phosphopantetheinyl transferase inhibition, SAR round 2. shares compounds with NTMT1 inhibitor. purified Sfp enzyme, PPTase activity, qHTS. Potency, µM (highest dose often 57.1 µM), for inactives: at the highest dose activity change, negative = inhibition, usual class: inhibitors. hit rate 87% among 230. AID 602370
hGST A1-1 inh – hGST A1-1 enzyme inhibition, Sfp SAR counter-screen. 55 tested, under 10 active. shares compounds with NTMT1 inhibitor. Potency, µM (series often up to 114 µM), inactives show at the top dose activity change, negative = inhibition, actives largely listed as inhibitors. hGST A1-1 enzyme activity counter-screen, qHTS
HSD17B4 inh – HSD17B4 (human) inhibition, HPGD counter-screen; shares compounds with NTMT1 inhibitor; purified HSD17B4, estradiol/NAD+, NADH fluorescence; Potency, µM (highest dose often 57.1 µM), for inactives: top-dose activity change, negative = inhibition, actives largely listed as inhibitors; hit rate 10% among 230; AID 743187
ALDH1A1 counter – counter-screen for HPGD inhibitors: human ALDH1A1 inhibition. hit rate 93% among 230. shares compounds with NTMT1 inhibitor. Potency, µM (titrated, usually from 57.1 µM), inactives show at the top dose activity change, negative = inhibition, most hits filed as inhibitors. recombinant ALDH1A1, NADH fluorescence, propionaldehyde/NAD+
* hit, by the source's call; i = inactive; ? = inconclusive; . = no result given; ! = a repeat was not active. Calls come from the whole dose curve; as a rule, active = well fitted curve in the direction sought with a large enough effect; inconclusive = small, poorly fitted or top-dose-only effect, or another doubt; inactive = no such curve, though single readings can be large; an effect the other way counts as inactive or inconclusive.

SMILES	B2AR arrestin ag	GALK inh	GALC G270D up	PTAP-TSG101 blk	NTMT1 inhibitor	FH mod	Sfp PPTase inh	HM489 growth	Sfp PPTase gel	Sfp inh gel	Sfp inh SAR2	hGST A1-1 inh	HSD17B4 inh	ALDH1A1 counter
Cc1cc(C)nc(NC(=S)N2CCN(c3cc(Cl)c(Cl)cc3Cl)CC2)c1	.	.	.	.	?	.	4.69µM*	?	5.01µM*	.	3.24µM*	.	-22.0%	21.5µM*
FC(F)(F)c1cccc(N2CCN(C(=S)Nc3ccccn3)CC2)c1	.	.	.	.	.	.	2.35µM*	37.3µM*	25.1µM*	.	0.91µM*	.	-26.9%	7.64µM*
CCCSc1ncc(Cl)c(C(=O)N(Cc2cccc(Cl)c2)C2CCS(=O)(=O)C2)n1 (stereo unspecified)	i	3.4%	i	i	15.3%	-21.2%	.	.	.	.	.	.	.	.
Cc1cc(C)nc(NC(=S)N2CCN(c3cc(C(F)(F)F)cc(C(F)(F)F)c3)CC2)c1	.	.	.	.	.	.	3.32µM*	17.0%	?	.	0.51µM*	.	-2.0%	21.5µM*
Cc1nc2cccnc2n1C1CCN(C(=O)Nc2ccccc2)CC1	i	-2.6%	i	i	-13.4%	-2.1%	.	.	.	.	.	.	.	.
Cc1ccc(OCCn2c(CCNC(=O)/C=C/c3cccc(Br)c3)nc3ccccc32)cc1	.	.	.	.	-1.5%	.	.	.	.	.	.	.	.	.
Cc1ccnc(NC(=S)N2CCCN(c3cccc(C(F)(F)F)c3)CC2)c1	.	.	.	.	?	.	4.69µM*	7.44µM*	1.35µM*	1.9µM*	1.62µM*	?	-8.5%	1.71µM*
Cc1ccnc(NC(=S)N2CCN(c3cccc(C(F)(F)F)c3)CC2)c1	.	.	.	.	.	.	4.69µM*	11.8µM*	0.316µM*!	4.26µM*	0.65µM*	-3.4%	-24.9%	7.64µM*
CSC(Cc1ccc(Cl)cc1)C(=O)Nc1ccc(Cl)cc1C(=O)O (stereo unspecified)	.	.	.	.	16.9%	-36.9%	.	.	.	.	31.0%	?	?	24.1µM*
Cc1ccc(CNC(=O)c2ccc(NC(=O)c3nsc4ccccc34)cc2)cc1	i	0.8%	i	i	0.4%	2.6%	.	.	.	.	.	.	.	.
Cc1nc2cc(-c3cccc(F)c3)nn2c(C)c1CCC(=O)NC1CCCCC1	i	8.8%	i	i	-11.1%	-7.5%	.	.	.	.	.	.	.	.
